An excerpt weighted towards active compounds, which were near 9.2% of everything screened.
NPC1 prom act: qHTS Assay for NPC1 Promoter Activators | Huh7 NPC1 promoter luciferase reporter, 24 h | Potency, µM (series often up to 9.22 µM), actives largely listed as activators | 320,000 tested, 2.4% active; further: nearly all actives have a fitted effect of over 60% in size
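Huh7 reporter cells (NPC1 promoter driving luciferase) are dosed with compound for 24 h at 37 °C, 5% CO2; luciferase detection reagent is then added and luminescence measured after 10 min at ambient temperature.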
Rab9 promoter act: qHTS Assay for Rab9 Promoter Activators; Potency, µM (doses to about 9.22 µM), hits mostly activators; Huh7 Rab9 promoter-luciferase reporter, luminescence, 24 h; 320,000 tested, 2.8% active; further: nearly all actives have a fitted effect of over 60% in size
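Stable Rab9-luc Huh7, 1500 cells/well, 2 h settle; cmpd in DMSO, 24 h, 37 °C/5% CO2; luciferase reagent 10 min RT; luminescence.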
FLuc modulator: qHTS profiling assay for firefly luciferase inhibitor/activator using purifed enzyme and Km concentrations of substrates (counterscreen for miR-21 project); Luciferin 4-monooxygenase (Photinus pyralis), P08659; purified FLuc, Km substrates, luminescence inhibition; Potency, µM (titrated, usually from 57.5 µM), hits mostly inhibitors; 360,000 tested, 6.9% active; further: nearly all actives have a fitted effect of over 55% in size
Target sequence (P08659 whole entry, looked up): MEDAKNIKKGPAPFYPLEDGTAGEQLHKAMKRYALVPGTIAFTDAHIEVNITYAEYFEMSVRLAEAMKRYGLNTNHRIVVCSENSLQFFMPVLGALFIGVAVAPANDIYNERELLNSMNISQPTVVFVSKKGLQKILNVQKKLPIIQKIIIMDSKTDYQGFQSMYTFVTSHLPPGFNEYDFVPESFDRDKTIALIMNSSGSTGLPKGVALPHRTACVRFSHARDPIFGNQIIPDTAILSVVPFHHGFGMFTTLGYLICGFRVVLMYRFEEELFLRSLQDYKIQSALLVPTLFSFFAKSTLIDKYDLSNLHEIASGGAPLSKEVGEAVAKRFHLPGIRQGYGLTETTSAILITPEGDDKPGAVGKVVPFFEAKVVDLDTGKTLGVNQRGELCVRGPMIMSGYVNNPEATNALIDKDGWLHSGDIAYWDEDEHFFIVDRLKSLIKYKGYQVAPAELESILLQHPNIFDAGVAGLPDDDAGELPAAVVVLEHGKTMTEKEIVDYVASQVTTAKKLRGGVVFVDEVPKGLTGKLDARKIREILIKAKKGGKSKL
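Purified P. pyralis luciferase (10nM final) with 10uM D-luciferin and 10uM ATP (Km levels) in 50mM Tris acetate pH 7.5, 10mM Mg acetate, 0.01% Tween-20, 0.05% BSA; qHTS 6-point titration, ~60 µM downward; luminescence read.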
ELG1 repair inh: qHTS screen for small molecules that inhibit ELG1-dependent DNA repair in human embryonic kidney (HEK293T) cells expressing luciferase-tagged ELG1 | HEK293T ELG1-luciferase reporter, luminescence, 16 h; DNA damage induced by 5-fluorouridine | Potency, µM (top dose mostly 46.1 µM), hits mostly inhibitors | 330,000 tested, 2.3% active; further: nearly all actives have a fitted effect of over 55% in size
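Overnight (16 hr) co-exposure of 2,000 cells/well to 5-fluorouridine and compound at 37 °C preceded detection. Luciferase was quantified via ONE-Glo luminescence; loss of signal denotes inhibition.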
SMN2 splice up: qHTS Assay for Enhancers of SMN2 Splice Variant Expression. HEK293 SMN2-luciferase splicing reporter, luminescence, 30-36 h. Potency, µM (top dose mostly 46.1 µM), usual class: activators. 210,000 tested, 2.8% active; further: nearly all actives have a fitted effect of over 55% in size
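HEK293 cells carry an SMN2 […]–luciferase reporter in which exon 7 inclusion puts luciferase in frame. Cells were plated 10-12 h before compound addition, then incubated 30-36 h at 37C. ONE-Glo luminescence was read; sodium butyrate at 4.5 mM final served as control.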
ELG1 genotox: qHTS screen for small molecules that induce genotoxicity in human embryonic kidney (HEK293T) cells expressing luciferase-tagged ELG1; HEK293T ELG1-luciferase reporter, luminescence, 16 h; Potency, µM (titrated, usually from 46 µM), hits mostly activators; 330,000 tested, 1.3% active; AID 504466, 2011; further: nearly all actives have a fitted effect of over 60% in size
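Genotoxicity was scored as increased ELG1-luciferase reporter signal, measured by ONE-Glo luminescence (30 min, room temperature). Compound or vehicle exposure of the HEK293T reporter cells lasted 16 hr at 37°C.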
A number is an active result; [ ] = dose if it differs, or a comment. The call rests on the fitted dose curve; in most records, active means well fitted curve in the direction sought with a large enough effect; inconclusive means small, poorly fitted or top-dose-only effect, or another doubt; inactive means no such curve, though single readings can be large; an effect the other way counts as inactive or inconclusive.

Results for COC(=O)c1ccc(NC(=O)CCc2c(C)nn(-c3ccc(N4CCCCC4)nn3)c2C)cc1 ?
FLuc modulator: 9.5µM

How did CC(C)Oc1cccc(C(=O)Nc2ccc3oc(-c4cccc(Cl)c4)nc3c2)c1 do in these assays?
FLuc modulator: inactive; SMN2 splice up: inactive

What do the screens show for `O=C(Cn1nnc2ccccc21)OCC(=O)c1ccc(Cl)cc1`?
NPC1 prom act: inactive; Rab9 promoter act: inactive; FLuc modulator: inconclusive; ELG1 repair inh: inactive; ELG1 genotox: inactive

Results for N[C@@H](CC1=CS(=O)(=O)c2ccc(Cl)cc21)C(=O)O ?
SMN2 splice up: inactive[9.22 µM]

Results for CCc1ccccc1NC(=O)CN(c1ccccc1OC)S(=O)(=O)c1ccc(C)cc1 ?
FLuc modulator: inactive; SMN2 splice up: inactive

How did COc1cc(C(=S)N2CCOCC2)cc(Br)c1OS(=O)(=O)c1ccccc1 do in these assays?
NPC1 prom act: inactive; Rab9 promoter act: inactive; FLuc modulator: inactive; ELG1 repair inh: 16µM; ELG1 genotox: inactive

How did COCC1=Cc2cc3c(cc2C(C(C(=O)OC)C(=O)OC)N1C(=O)OC)OCO3 (stereo not drawn) do in these assays?
SMN2 splice up: inactive

What do the screens show for `CC(=O)c1cccc(Nc2nc(-c3ccccc3)nc3ccccc23)c1`?
NPC1 prom act: inactive; Rab9 promoter act: inactive; FLuc modulator: inactive; ELG1 repair inh: 23µM; ELG1 genotox: inactive

What do the screens show for `O=C(CCN1C(=O)C2C3CCC(C3)C2C1=O)OCC(=O)c1ccccc1` (stereo not drawn)?
NPC1 prom act: inactive; Rab9 promoter act: inactive; FLuc modulator: 13µM; ELG1 repair inh: inactive; ELG1 genotox: inactive

What do the screens show for `Cc1ccc(C(=O)O/N=C2\CCSc3ccc(C)cc32)cc1`?
NPC1 prom act: inactive; Rab9 promoter act: inactive; FLuc modulator: 7.6µM; ELG1 repair inh: inconclusive; SMN2 splice up: inactive; ELG1 genotox: inconclusive

How did c1cncc(-c2nc(N3CCCCCC3)c3ccccc3n2)c1 do in these assays?
NPC1 prom act: inactive; Rab9 promoter act: inactive; FLuc modulator: inactive; ELG1 repair inh: inconclusive; SMN2 splice up: inactive; ELG1 genotox: inactive

How did CCc1[nH]nc(C(=O)NC2CCCN(Cc3ccccc3F)C2)c1C (stereo not drawn) do in these assays?
NPC1 prom act: inactive; Rab9 promoter act: inactive; FLuc modulator: inactive; ELG1 repair inh: inactive; ELG1 genotox: inactive

What do the screens show for `CCOc1ccccc1N1CCN(c2ncnc3scc(-c4ccc(OC)cc4)c23)CC1`?
NPC1 prom act: inactive; Rab9 promoter act: inactive; FLuc modulator: inactive; ELG1 repair inh: 15µM; ELG1 genotox: inactive

Results for CCN(CC)S(=O)(=O)c1cc(NC(=O)C(C)N2CCN(c3ccccn3)CC2)ccc1C (stereo not drawn) ?
NPC1 prom act: inactive; Rab9 promoter act: inactive; FLuc modulator: inactive; ELG1 repair inh: 20.6µM; SMN2 splice up: inactive; ELG1 genotox: inactive

How did NC(=NCc1ccco1)NC(=O)c1ccc(Cl)cc1 do in these assays?
NPC1 prom act: inconclusive; Rab9 promoter act: inconclusive; FLuc modulator: 17µM; ELG1 repair inh: inconclusive; ELG1 genotox: inconclusive

How did COc1cc(OC)cc(-c2nc3ccccc3c(=O)o2)c1 do in these assays?
NPC1 prom act: inactive; Rab9 promoter act: inactive; FLuc modulator: inconclusive; ELG1 repair inh: inactive; SMN2 splice up: inactive; ELG1 genotox: inactive

Results for COc1cccc(/C=C2\SC(=S)N(CCC(=O)NC3C=CS(=O)(=O)C3)C2=O)c1 (stereo not drawn) ?
NPC1 prom act: inactive; Rab9 promoter act: inactive; FLuc modulator: 4.8µM; ELG1 repair inh: 4.6µM; ELG1 genotox: inactive

Source: PubChem BioAssay (National Center for Advancing Translational Sciences (NCATS))
